Screens (PubChem)
The list is not random: actives were taken first. Their share in the collection is about 8.9%.
M1 antag: antagonists of rat M1 muscarinic receptor | CHO-M1 cells, Fluo-4 calcium, ACh EC80 antagonist mode; active compounds read low | B-score at 10 µM | 3.4% of 64,000 active | AID 628, 2007;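 active = calcium fluorescence response, raw or row-and-column corrected B-score, differing from the plate sample mean either way at a set confidence level, mostly lower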
M1 ag: M1 muscarinic receptor agonists, primary screen, CHO-M1 cells, Fluo-4 calcium, agonist mode; Muscarinic acetylcholine receptor M1; Fluo-4 calcium fluorescence; active compounds read high; B-score at 10 µM; 3% of 64,000 active; AID 626, 2007;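 active = fluorescence rise, raw or as B-score row- and column-corrected plate score, outside the 99.7% band of its plate's samples, either direction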
Htt clearance: clearance of mutant huntingtin inclusions, primary screen, imaging, HeLa Exon1htt(103Q)mCFP, confocal imaging; aggregate imaging; zero = plate's median compound well; inhibition, % at 1.5 µM; 0.42% of 47,000 active;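 active = inhibition of aggregate fluorescence above about 70%, also judged a hit by eye on the cell image, limit read from the data, passing the limit was not always enough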;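 note: cells exposed to compound for three days before fixation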
D1 allo mod: D1 CRE-luciferase signal change, two-sided – cell-based, HEK293 D1, dopamine EC30, D1 allosteric modulator project, primary screen | dopamine EC30 potentiation; actives deviate in either direction | 5.9% of 58,000 active | B-score at 10 µM;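 active = luminescence count or its row- and column-corrected plate score outside the 99.7% band of the plate's sample wells, on either side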
Target sequence (P21728 whole entry, looked up): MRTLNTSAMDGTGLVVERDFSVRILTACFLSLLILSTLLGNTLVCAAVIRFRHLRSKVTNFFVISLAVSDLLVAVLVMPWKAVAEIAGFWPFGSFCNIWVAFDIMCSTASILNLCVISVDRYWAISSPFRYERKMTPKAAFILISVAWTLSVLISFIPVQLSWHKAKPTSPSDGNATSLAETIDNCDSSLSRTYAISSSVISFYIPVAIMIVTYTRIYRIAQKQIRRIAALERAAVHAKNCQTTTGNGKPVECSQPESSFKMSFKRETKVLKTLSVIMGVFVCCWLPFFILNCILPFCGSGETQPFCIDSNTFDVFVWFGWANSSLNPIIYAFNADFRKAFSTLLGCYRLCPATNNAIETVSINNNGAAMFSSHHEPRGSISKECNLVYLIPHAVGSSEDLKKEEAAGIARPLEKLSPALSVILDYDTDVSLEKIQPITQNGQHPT
WNV NS2B-NS3 inh: inhibitors of WNV NS2B-NS3 protease, primary screen, biochemical, fluorogenic substrate; fluorogenic substrate Ex360/Em465; active compounds read low; z-score (no concentration beside the values); 0.18% of 65,000 active; in the data active = z-score below about -3
D1 mod confirm: D1 receptor positive allosteric modulators, retest, confirmation, cell-based, HEK293 D1, CRE-luciferase, duplicate; luminescence at 10 µM; shares compounds with D1 allo mod; 88% of 2,200 active; AID 642, 2007; dopamine EC30 potentiation; active compounds read high;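 active = luminescence in either of two replicates above the same-plate mean plus 3 SD of the low-dose dopamine control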
D1 ag no DA: D1 receptor agonism without dopamine, confirmation, mechanism study for D1 allosteric modulator project, cell-based, HEK293 D1, CRE-luciferase, secondary assay 1; shares compounds with D1 allo mod; luminescence, no dopamine; active compounds read high; luminescence at 10 µM; 0.8% of 1,900 active; in the data active = luminescence above about 3900
Isoprot counter: alters isoproterenol CRE-luciferase response in HEK293 cells; shares compounds with D1 allo mod; 63% of 2,200 active; HEK293 D1 CRE-luciferase, isoproterenol EC30 counter-screen; calls only at 10 µM;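 active = luminescence in either replicate above plate mean of wells with a partly effective reference agonist dose plus 3 SD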;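 note: isoproterenol raises cAMP through native beta-adrenoceptor Gs so signal bypasses D1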
Numbers without * were called inactive; i = inactive; / = not tested or not shown; + = active, no number.

SMILES | M1 antag | M1 ag | Htt clearance | D1 allo mod | WNV NS2B-NS3 inh | D1 mod confirm | D1 ag no DA | Isoprot counter
O=C(CCNS(=O)(=O)c1ccc2c(c1)CCC(=O)N2)NCc1ccc2c(c1)OCO2 | -0.0622 | 0.144 | / | 2.86* | -0.76 | 6928* | 1720 | i
CCCc1[nH]nc2c1C(c1ccc(OC)cc1OC)C(C#N)=C(N)O2 (stereo not given) | 0.953 | -0.678 | / | 7.68* | 0.61 | 14308* | 1416 | +
CNC(=O)c1ccsc1NC(=O)c1ccc(Cl)s1 | -0.0268 | 0.615 | / | 4.89* | -1.32 | 16692* | 1816 | +
CNc1nc(C)nc(-c2ccccc2O)n1 | -0.266 | 0.0895 | / | 9.09* | 0.6 | 23276* | 1644 | +
CCOC(=O)c1oc2ccccc2c1NC(=O)Cc1cccs1 | -0.144 | 0.339 | / | 0.689 | 0.63 | / | / | /
CCC1(C)Cc2c(C#N)c(N)sc(=S)c2CO1 (stereo not given) | -0.00461 | -0.319 | / | 20.1* | -0.14 | 18368* | 1660 | +
COc1ccc(Cc2nnc(NC(=O)c3c(-c4ccccc4)noc3C)s2)cc1 | -0.149 | -0.345 | 31.6 | 3.32* | -0.74 | 6196* | 1588 | i
C/C=C/Cn1c(N2CCCCCC2)nc2c1c(=O)[nH]c(=O)n2C | 0.0655 | 0.00774 | / | 15.4* | 0.15 | 16408* | 1784 | +
O=C(O)C1CSC(CCc2ccccc2)N1 (stereo not given) | 0.824 | 1.6 | / | / | 0.48 | / | / | /
CCOC(=O)Oc1ccc2oc(=O)cc(C)c2c1 | / | / | / | 0.69 | 0.17 | / | / | /
CCN1C(=O)c2cccc3c(S(=O)(=O)Nc4ncccc4C)ccc1c23 | 0.197 | -0.0274 | / | 7.89* | -1.73 | 9156* | 1492 | +
CCSc1oc(-c2ccco2)nc1S(=O)(=O)c1ccccc1 | -0.406 | 0.0519 | 11.5 | 2.97* | 1.34 | 24204* | 1844 | +
CC(C)C(NS(=O)(=O)c1cccs1)C(=O)N1CCc2ccccc2C1 (stereo not given) | 0.409 | -0.599 | 4.3 | -0.132 | 0.00275 | / | / | /
c1ccc(COc2ccc(Oc3nc(N4CCCCC4)nc(N4CCOCC4)n3)nn2)cc1 | -0.0878 | 0.239 | / | 9.23* | -1.39 | 15844* | 1888 | +
COc1ccc(S(=O)(=O)Nc2ccccn2)cc1OC | 0.321 | -0.523 | -64.0 | 0.591 | 1.13 | / | / | /
O=C1NC(=S)SC1=C1CCCCCC1 | -0.992 | -1.37 | / | 0.815 | -1.33 | / | / | /
CCCn1c(=O)c(C(=O)NCc2ccc(OC)c(OC)c2)c(O)c2ccccc21 | -0.0601 | -2.04 | -2.5 | 4.47* | -0.29 | 9276* | 1736 | +
CSc1nnc(-c2ccco2)c(-c2ccco2)n1 | 0.847 | 1.01 | / | 4.15* | -1.31 | 10584* | / | +
O=C(CCCC(=O)n1cnc2ccccc21)n1cnc2ccccc21 | 1.04 | -0.245 | / | 0.0517 | -1.06 | / | / | /
COc1ccccc1N1CCN(c2nc(N)c(C#N)c(CC#N)c2C#N)CC1 | -0.0348 | -0.713 | -7.7 | / | 0.00232 | / | / | /
CN1CCN(c2nc(-c3ccccc3)c3cc(Cl)ccc3n2)CC1 | -1.05 | 1.12 | -26.0 | 4.98* | 0.42 | 11380* | 1508 | i
CC1(C)CC(=O)c2cnc(N)nc2C1 | / | / | -33.0 | / | / | / | / | /
COc1cc(OC)c(C2N(c3ccc(Cl)cc3)C(=O)C3CCCN32)cc1OC (stereo not given) | 1.07 | -0.25 | -32.9 | -0.0133 | 0.77 | / | / | /
Cc1ccc(Cn2c(-n3nc(C)cc3C)nc3c2c(=O)[nH]c(=O)n3C)cc1 | -0.00667 | 1.46 | 45.1 | 3.54* | 0.82 | 9484* | 1480 | i
COC(=O)CSc1nc(NCC(C)C)nc(N2CCOCC2)n1 | -0.524 | -0.508 | -26.3 | 0.437 | -0.57 | / | / | /
SMILES | M1 antag | M1 ag | Htt clearance | D1 allo mod | WNV NS2B-NS3 inh | D1 mod confirm | D1 ag no DA | Isoprot counter
COc1ccc(CCN(C)CCCC(C#N)(c2ccc(OC)c(OC)c2)C(C)C)cc1OC (stereo not given) | / | / | / | -1.67 | 0.16 | / | / | /
Cc1nnc(SCCn2c(N3CCCC(C)C3)nc3c2c(=O)[nH]c(=O)n3C)s1 (stereo not given) | 0.97 | -0.59 | / | 4.13* | 0.4 | 9916* | 1740 | i
Cc1onc(-c2ccccc2Cl)c1C(=O)Nc1ccc(-n2nncc2C(C)(C)C)cc1 | 1.44 | 0.259 | / | / | -1.41 | / | / | /
O=C1C(Cl)=C(NCC2CCCO2)C(=O)N1C1CCCCC1 (stereo not given) | 0.186 | 0.326 | -20.7 | 4.35* | -0.01 | 8656* | 1704 | i
CCOC(=O)c1[nH]c2ccccc2c1NC(=O)c1nonc1C | -1.2 | 0.332 | / | 5.8* | -0.4 | 11368* | 1672 | +
Cn1c(C(=O)NCCCN2CCCC2=O)cc2c(=O)n3ccccc3nc21 | 1.55 | -0.994 | / | 1.47 | 4.44 | / | / | /
CCCc1cc(=O)[nH]c(NCc2ccc(Cl)cc2)n1 | 0.225 | 1.38 | -40.2 | 2.85* | -0.63 | 8064* | 1432 | i
Fc1ccc(-c2nnc3ccc(N4CCCC4)nn23)cc1 | -0.289 | 0.621 | / | 8.28* | -0.45 | 11900* | 1896 | +
Cc1cc(C)c2[nH]c(=O)c(C(c3nnnn3C3CCCC3)N3CCOCC3)cc2c1 (stereo not given) | 1.64 | 0.465 | / | -0.329 | -0.15 | / | / | /
COc1cc(-c2nc(S(=O)(=O)c3ccccc3)c(N3CCOCC3)o2)cc(OC)c1OC | -0.906 | -0.118 | 24.9 | 5.08* | -1.03 | 11504* | 1656 | +
COc1ccc(-c2cnnn2-c2ccc(N)cc2)cc1OC | 0.0285 | -0.0488 | / | 10.7* | -0.75 | 19800* | 1764 | +
CC(=O)NC(Cc1ccc(F)cc1)C(=O)N1CCN(C(=O)NCc2ccccc2)CC1 (stereo not given) | 1.29 | 0.764 | -65.7 | 0.263 | -0.13 | / | / | /
O=C(CCc1nc(-c2ccccc2F)no1)Nc1ccc(Oc2ccccc2)cc1 | -0.801 | -0.563 | -49.0 | 8.64* | 0.78 | 4944 | 1544 | i
CCOCC(=O)Nc1c(C(=O)OCC)oc2ccccc12 | 0.329 | 0.017 | / | 8.8* | 1.28 | 17016* | 1824 | +
Cc1cc(CN2CCN(CCC#N)CC2)c(O)c(C2(C)CCCCC2)c1 | 0.0447 | -0.272 | / | -0.833 | 0.49 | / | / | /
CCCCn1c2nc3ccccc3nc2c2c(=O)n(C(C)CC)cnc21 (stereo not given) | -1.58 | 0.445 | / | 10.5* | -0.29 | 11776* | 1928 | i
CC1(C)N=C(c2ccc(Cl)cc2)C(=O)N1 | 1.13 | 1.18 | 35.6 | -0.101 | 0.39 | / | / | /
O=C(Nc1ccc(N2CCOCC2)cc1)c1cc2ccccc2o1 | -0.409 | -0.882 | / | -0.454 | 0.64 | / | / | /
Nc1nc2n(n1)C(c1cccc(Br)c1)CC(c1ccccc1)N2 (stereo not given) | -0.639 | 0.00571 | -27.4 | 36.7* | 1.67 | 18056* | 1512 | +
